Assay outcomes (PubChem)
Most compounds without a hit are left out; they make up all but 1.5% or so of the library.
IDE cell activ – boosts human insulin-degrading enzyme activity in HEK cells; P14735; FAbeta-B cleavage, fluorescence polarization; 0% vehicle, 100% cell-free pure enzyme wells; activation, % at 5.96 µM; 340,000 compounds, 0.073% hits; AID 493087;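 active means activation above the mean of all tested compounds plus 3 SD, set per screening campaign, cut at about 17% in these data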
RTF Ca sens inh – cardiac RTF calcium desensitization; P19429+P45379; IANBD-labeled cardiac RTF, Ca2+ fluorescence; inhibition, % at 7.15 µM; 340,000 compounds, 0.12% hits; AID 493244;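 active means inhibition above the mean inhibition of all tested compounds plus 3 SD, cut at about 17% in these data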;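 further: assay run at fixed EC70 calcium of 1.6 mM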
IDE cell inh – cellular human IDE inhibition | P14735 | HEK cells, FAbetaB cleavage, fluorescence polarization | inhibition, % at 5.59 µM | 320,000 compounds, 0.41% hits | AID 434962;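 active means percent inhibition above the average of all tested compounds plus 3 SD, set per screening campaign, cut at about 16% in these data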;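 further: IDE supplied by intact live HEK cells; FP after avidin binding of uncleaved biotin substrate so inhibition keeps polarization high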
CRFR2-BP antag – blocks CRF-induced signaling of the CRF-BP/CRF-R2 complex; HEK293 CRF-R2/CRF-BP, CRF-induced calcium fluorescence; 350,000 compounds, 0.59% hits; inhibition, % at 11.8 µM;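 active means inhibition of the ligand-induced calcium signal above about 50% at the single tested concentration, limit read from the data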
CRFBP-R2 agonist – agonists of human CRF-binding protein/CRF-R2 receptor complex | HEK293 CRF-R2/CRF-BP, calcium dye fluorescence (FLIPR); percent of saturating CRF peptide response | activation, % at 13.2 µM | 350,000 compounds, 0.46% hits | AID 588473;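 active means activation of at least 50%, plus an integration ratio under a set limit after plate pattern correction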
cardiac RTF act – cardiac RTF calcium sensitization | P19429+P45379 | IANBD-labeled TnC RTF fluorescence at EC20 calcium; 0% EC20 calcium, 100% full calcium | activation, % at 7.2 µM | 340,000 compounds, 0.24% hits;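 active means activation above the mean over all tested compounds plus 3 SD, cut at about 30% in these data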;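 further: rise in fluorescence read as greater calcium sensitivity of cardiac thin filaments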
Hits are given with their value; n = inactive; x = no result given.

SMILES	IDE cell activ	RTF Ca sens inh	IDE cell inh	CRFR2-BP antag	CRFBP-R2 agonist	cardiac RTF act
CSCCC(NC(=O)c1ccccc1)C(=O)N/N=C(\C)c1ccccc1 (stereo unspecified)	n	n	n	n	111.5	n
CCOc1ccc(/C(O)=C2/C(=O)C(=O)N(CCN(CC)CC)C2c2ccco2)cc1 (stereo unspecified)	n	n	n	n	n	n
COc1cc(NC(=O)NS(=O)(=O)c2ccc(C)cc2)cc(OC)c1	n	n	n	n	n	n
CN(C)S(=O)(=O)c1cccc(C(=O)NC2CCCc3ccccc32)c1 (stereo unspecified)	n	n	n	n	n	n
Cn1c2ccccc2c2cc(/C=N/NC(=O)c3ccc(O)cc3O)ccc21	n	n	n	n	n	n
Cc1ccc(S(=O)(=O)Nc2cc(=O)[nH]c(SCC(=O)Nc3cccc(C(F)(F)F)c3)n2)cc1	n	n	x	110	n	n
CCCOc1ccc(/C=N/NC(=O)CN2CCCCC2)cc1	n	n	n	n	n	n
CC1=NOC(=O)/C1=C\c1ccc(-c2cc(Cl)ccc2Cl)o1	n	n	n	n	116	n
Cc1cnc(NS(=O)(=O)c2ccc(N)cc2)nc1-c1ccccc1O	x	x	x	n	n	x
COC(=O)C1C2CC3c4[nH]c5cc(OC)ccc5c4CCN3CC2CC(O)C1OC (stereo unspecified)	n	n	x	n	n	n
Oc1ccc2ccccc2c1CNc1ccccn1	n	n	n	n	n	n
Cc1ccc(Nc2nnc(SC(C)C(=O)NCC3CCCO3)s2)cc1 (stereo unspecified)	n	n	n	n	n	n
COc1cc(C)c(Cl)cc1S(=O)(=O)N1CCSC1	n	n	x	n	n	n
CCCN1CCN(CCCNC(=O)Cn2nc(-c3ccccc3)ccc2=O)CC1	n	n	n	n	n	n
COc1cc(N2CCCC2)c(OC)cc1/C=C(/C#N)c1ccc(Br)cc1	n	n	n	n	n	30.3
Cc1cc(C)nc(/N=C(\N)Nc2ccc(S(=O)(=O)O)cc2)n1	x	x	x	n	n	x
CC(C)OC(=O)c1sc2nc(-c3ccccc3)ccc2c1N	n	n	n	n	n	n
CCN(CC)c1ccc(C=C2C(=O)OC3(CCCCC3)OC2=O)cc1	n	n	n	n	n	n
COCCn1c(=O)[nH]c(=O)c2cc(C(=O)c3cc(Cl)ccc3O)cnc21	n	n	n	n	99.2	n
CC12CCC(C/C1=N/NC(=O)Nc1ccccc1)C2(C)C (stereo unspecified)	n	n	n	n	n	n
CN1CC(=O)N(CC(=O)N2CCC(Cc3ccccc3)CC2)C1=O	n	n	n	100.0	n	n
Cc1sccc1C1C(C#N)=C(N)SC(N)=C1C#N	x	x	17.6	x	x	x
Cc1ccn(CC(=O)N2CCCC(N3CCN(Cc4ccc5c(c4)OCO5)CC3)C2)n1 (stereo unspecified)	n	n	n	n	n	n
Cn1c(=O)c(C(=O)NNC(=O)c2ccccc2F)c(O)c2ccccc21	n	n	n	n	50.8	n
Cc1ccc(NC(=O)CSc2nc(NS(=O)(=O)c3ccc(C)cc3)cc(=O)[nH]2)cc1	n	n	n	n	n	n
SMILES	IDE cell activ	RTF Ca sens inh	IDE cell inh	CRFR2-BP antag	CRFBP-R2 agonist	cardiac RTF act
CC(c1ccccc1)N1C(=O)c2ccc(C(=O)Nc3ccc(Br)cc3C(=O)O)cc2C1=O (stereo unspecified)	n	n	n	59	n	n
C=CCn1c(Oc2ccccc2)nc2c1c(=O)n(C)c(=O)n2C	n	n	n	n	106	n
CC1CCCN(CCCNC(=O)CN2C(=O)CSc3ccc(S(=O)(=O)N4CCOCC4)cc32)C1 (stereo unspecified)	n	n	n	89	n	n
O=C(Nc1cc(C(F)(F)F)ccc1-n1cncn1)c1ccc(Cl)cc1	n	n	n	82	n	n
COc1cc(NC(=O)CSc2nnc3c(C)cc4c(C)ccc(C)c4n23)c(C(=O)O)cc1OC	n	n	n	n	n	n
CCCNS(=O)(=O)c1cccc(C(=O)NC2CCCc3ccccc32)c1 (stereo unspecified)	n	n	n	51.9	n	n
O=C(NCCCn1cccn1)c1cc(COc2ccccc2)on1	x	x	x	n	n	x
COc1ccccc1C/C(N)=N/OC(=O)/C=C/c1ccccc1	n	n	n	n	n	n
COC(=O)Cn1c(C)c(/C=C/c2cc[n+](C)cc2)c2ccccc21	n	n	x	n	n	64.0
O=Cc1c(N2CCN(CCO)CC2)nc2ccccn2c1=O	n	n	n	n	128.1	n
COc1cccc2c1C(=O)c1c(O)c3c(c(O)c1C2=O)C[C@@](O)(C(=O)CO)C[C@@H]3OC1CC(N)C(O)C(C)O1 (stereo partly specified)	n	n	x	n	74.0	115.3
Cn1c(=O)c(Nc2ccc(O)cc2)c2c3c(cccc31)C(=O)c1ccccc1-2	n	n	n	n	n	49.6
COc1cccc(-c2cccc(NC(=O)C3CCN(Cc4ccon4)CC3)c2)c1	n	n	n	n	n	n
Cc1ccc(S(=O)(=O)N/N=C/c2ccccc2O)cc1	n	n	n	n	n	n
Cc1ccc2c(C)c(C)c(=O)n(C)c2c1	n	n	x	n	n	n
CCCCn1c(=NC(C)=O)c(C#N)cc2c(=O)n3cccc(C)c3nc21	n	n	n	n	n	n
O=C1NC(=O)c2c(Br)c(Br)c(Br)c(Br)c21	n	n	x	n	n	n
CC(=O)Nc1c(Cl)cc(Cl)c2c1Cc1cc(Cl)ccc1-2	n	n	x	n	n	n
O=C(Nc1nnc(-c2ccc(Cl)cc2)o1)Nc1ccccc1Cl	n	n	n	n	n	n
COc1ccc(/C(C)=N/NC(=O)Cn2nc([N+](=O)[O-])cc2C)cc1	n	n	n	n	n	n
COc1cc(-c2noc(C)c2-c2ccc(N(C)C)nc2)cc(OC)c1OC	n	n	n	n	53	n
CC(C)OP(=O)(c1ccc(N(C)C)cc1)C(O)c1ccc(N(C)C)cc1 (stereo unspecified)	n	n	n	n	n	n
S=C(NCCc1ccccc1)N1CCC2CC1c1c(Cl)cccc12 (stereo unspecified)	x	x	x	51	n	x
COc1ccc(NC(=O)c2cc([N+](=O)[O-])ccc2O)cc1	22	n	n	n	n	n
COc1ccc(CCNC(=S)NCCc2ccc(OC)c(OC)c2)cc1OC	x	x	n	n	n	x
N#C/C(=C/c1ccc(N2CCOCC2)o1)C(=O)Nc1ccccc1	n	n	x	n	149	132
